For experiment [1], the target named is Lysosomal acid glucosylceramidase (Homo sapiens) (UniProt P04062). In words: Glucocerebrosidase-p2 (AID 348; in the data active means potency below about 10 µM; further: potency means the concentration at half of the fitted maximal effect). Conditions: purified GBA, blue fluorogenic substrate, 40 min. In a few lines: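 Compounds titrated from 0.6 nM upwards against 0.2 nM enzyme in pH 5.9 citric acid/KH2PO4, taurocholate, tween-20; blue fluorogenic substrate 80 uM, 40 min room temperature, stopped and read Ex 365/Em 440 for AC50.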
Lysosomal acid glucosylceramidase (Homo sapiens), sequence (P04062 whole entry, looked up): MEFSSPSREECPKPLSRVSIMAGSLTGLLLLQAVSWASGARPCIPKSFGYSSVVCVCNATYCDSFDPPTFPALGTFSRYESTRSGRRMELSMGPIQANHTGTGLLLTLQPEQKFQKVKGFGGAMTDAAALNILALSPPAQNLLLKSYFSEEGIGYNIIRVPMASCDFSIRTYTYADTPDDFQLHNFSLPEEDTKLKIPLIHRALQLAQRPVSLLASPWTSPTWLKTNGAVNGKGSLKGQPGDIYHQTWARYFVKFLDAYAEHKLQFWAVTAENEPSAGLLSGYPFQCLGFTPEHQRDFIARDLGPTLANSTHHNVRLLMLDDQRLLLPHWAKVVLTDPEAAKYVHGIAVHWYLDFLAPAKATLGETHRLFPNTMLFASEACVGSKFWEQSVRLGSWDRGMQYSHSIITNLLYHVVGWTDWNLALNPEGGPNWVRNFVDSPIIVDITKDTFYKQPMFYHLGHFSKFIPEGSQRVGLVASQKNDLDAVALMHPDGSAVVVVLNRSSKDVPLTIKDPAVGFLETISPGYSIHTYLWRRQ

Experiment [2] in a line: AP1 Signaling Pathway (AID 357).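 Further: ME-180 reporter cells stimulated with EGF at its EC50 level; on the % scale 0 is the no-effect control and ±100 the full control effect.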 Conditions: ME-180 AP-1-bla reporter, EGF-induced, beta-lactamase ratio, 5 h; at 7.69 µM (top of the series) unless noted. The procedure, abridged:
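Beta-lactamase reporter under AP-1 response element, ME-180 background. Stimulus: EC50 EGF. Compound exposure 5 h, 37 °C. Detection: CCF4, 2.5 h RT, 460/530 nm. Values: AC50 from titration.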

For experiment [3], the target named is Cytochrome P450 1A2 (Homo sapiens) (UniProt P05177). The experiment can be described thus: p450-cyp1a2 (AID 410; calls by dose curve; further: potency means the concentration at half of the fitted maximal effect). Conditions: recombinant CYP1A2, luciferin-ME demethylation, luminescence; series mostly up to 57 µM. The procedure, abridged: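 Human CYP1A2 (20nM) demethylated Luciferin-ME at its Km (100uM) in 100mM KPO4. After 10 min compound preincubation, NADPH regeneration ran the reaction 60 min at room temperature. Luciferin was read by luminescence, normalized to 57 uM furafylline.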
Cytochrome P450 1A2 (Homo sapiens), sequence (P05177 whole entry, looked up): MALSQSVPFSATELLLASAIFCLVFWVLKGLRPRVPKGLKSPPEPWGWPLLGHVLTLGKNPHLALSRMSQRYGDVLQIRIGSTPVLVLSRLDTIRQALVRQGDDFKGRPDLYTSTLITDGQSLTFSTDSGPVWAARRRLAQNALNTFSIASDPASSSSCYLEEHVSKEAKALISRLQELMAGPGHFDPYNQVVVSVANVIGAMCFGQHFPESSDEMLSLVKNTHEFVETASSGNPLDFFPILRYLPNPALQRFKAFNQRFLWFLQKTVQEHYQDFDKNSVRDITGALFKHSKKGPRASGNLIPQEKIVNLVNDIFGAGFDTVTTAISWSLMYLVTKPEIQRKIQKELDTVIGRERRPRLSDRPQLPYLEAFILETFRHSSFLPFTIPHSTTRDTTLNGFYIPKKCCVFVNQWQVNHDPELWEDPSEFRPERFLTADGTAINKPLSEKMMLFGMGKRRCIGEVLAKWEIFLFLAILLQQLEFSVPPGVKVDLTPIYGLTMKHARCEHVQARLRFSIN

The nature of experiment [4]: NFAT Signaling Pathway (AID 444).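 Further: carbachol stimulus at about its EC50 of 1 µM final; on the % scale 0 is the no-effect control and ±100 the full control effect.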 The following applies: Jurkat NFAT-bla M1, carbachol, beta-lactamase ratio, 5 h; at 7.69 µM (top of the series) unless noted. The procedure, abridged:
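Jurkat cells carrying an NFAT-driven β-lactamase reporter and co-transfected muscarinic M1 receptor were treated with compound plus carbachol (1 uM final, an EC50 level) for 5 h at 37 °C. CCF4 loading followed for 1 h at RT; 460/530 nm ratio gave %activity.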

The nature of experiment [5]: Stat Signaling Pathway (AID 446).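 Further: ME-180 cervical cancer cells given 40 pM IL-6 alongside compound; SIE-controlled beta-lactamase reporter measured as 460/530 nm FRET emission ratio; on the % scale 0 is the no-effect control and ±100 the full control effect.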 Conditions: ME-180 SIE beta-lactamase reporter, IL-6 stimulated, 5 h; at 7.69 µM (top of the series) unless noted. The procedure, abridged: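 ME-180 SIE-bla cells; overnight plating; cpd + IL-6 40 pM, 5 h, 37 C; LiveBLAzer 2.5 h RT; 460/530 nm emission ratio. Normalized to 300 pM IL-6 and 125 nM JAK inhibitor controls.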
Experiment [6] deals with Glucocorticoid receptor (Homo sapiens) (UniProt P04150). In words: GR-GFP Redistribution (AID 450;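 active means compounds whose dose series gives a full or clear partial fitted curve of increased nuclear translocation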; further: potency means the concentration at half of the fitted maximal effect). Conditions: U2OS GR-GFP nuclear translocation, laser cytometry, 2 h.
Glucocorticoid receptor (Homo sapiens), sequence (P04150 whole entry, looked up): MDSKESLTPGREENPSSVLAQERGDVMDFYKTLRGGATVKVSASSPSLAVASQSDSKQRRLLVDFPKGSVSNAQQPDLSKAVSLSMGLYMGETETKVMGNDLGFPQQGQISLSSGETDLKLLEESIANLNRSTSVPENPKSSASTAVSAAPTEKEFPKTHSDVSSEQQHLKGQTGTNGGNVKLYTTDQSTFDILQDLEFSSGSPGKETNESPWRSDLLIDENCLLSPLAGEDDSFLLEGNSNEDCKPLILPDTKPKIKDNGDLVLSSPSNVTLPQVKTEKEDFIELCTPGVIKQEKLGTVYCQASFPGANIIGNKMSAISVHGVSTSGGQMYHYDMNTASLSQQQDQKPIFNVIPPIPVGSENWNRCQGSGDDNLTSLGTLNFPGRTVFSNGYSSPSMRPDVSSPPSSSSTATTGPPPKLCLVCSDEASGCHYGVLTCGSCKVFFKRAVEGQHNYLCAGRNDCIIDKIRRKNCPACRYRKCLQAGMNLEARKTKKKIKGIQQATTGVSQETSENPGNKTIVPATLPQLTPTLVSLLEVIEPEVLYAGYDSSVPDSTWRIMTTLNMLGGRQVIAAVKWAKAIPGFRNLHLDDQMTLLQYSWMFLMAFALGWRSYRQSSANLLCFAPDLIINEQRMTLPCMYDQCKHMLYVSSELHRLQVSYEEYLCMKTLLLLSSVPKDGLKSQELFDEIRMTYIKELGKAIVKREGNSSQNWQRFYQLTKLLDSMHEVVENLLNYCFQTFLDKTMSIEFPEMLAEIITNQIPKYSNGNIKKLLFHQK
The target is the same in experiment [7]. The experiment can be described thus: GR-EFC Redistribution (AID 451; calls by dose curve; further: potency means the concentration at half of the fitted maximal effect). The following applies: CHO-K1 GR-EFC translocation, beta-gal luminescence, 2 h. In a few lines:
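CHO-K1 cells stably expressing nuclear-localized β-gal enzyme acceptor and GR fused C-terminally to the enzyme donor fragment; ligand-driven nuclear translocation restores β-gal by complementation. Compounds titrated up to 46 uM final, 2 h at 37 °C; luminescence read.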

Experiment [8] has as its target Mitogen-activated protein kinase 10 (Mus musculus) (UniProt Q61831). The experiment can be described thus: JNK3 AlphaScreen Assay (AID 530).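 Further: kinase came from lysate of stimulated human HepG2 cells; on the % scale 0 is the no-effect control and ±100 the full control effect.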 The following applies: JNK3 lysate, c-Jun phosphorylation; series mostly up to 57.1 µM. In a few lines: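 JNK3 came from HepG2 lysates pre-activated with IL-1beta and TNF-alpha and phosphorylated biotinylated GST-cJun (1-79) at 10 uM ATP, pH 7.6, room temperature. Compounds were titrated. AlphaScreen signal used anti-phospho-cJun (Ser73) antibody.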

The target in experiment [9] is Cytochrome P450 2C9 (Homo sapiens) (UniProt P11712). In words: qHTS Assay for Inhibitors and Substrates of Cytochrome P450 2C9 (AID 883; active means well fitted curve in the direction sought with a large enough effect; an effect the other way counts as inactive or inconclusive; further: on the % scale 0 is the no-effect control and ±100 the full control effect; nearly all actives have a fitted effect of over 60% in size). Conditions: recombinant CYP2C9, luciferin-H luminescence, 60 min; series mostly up to 57.1 µM. In a few lines:
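A luminogenic readout tracked human CYP2C9 (10nM) converting deoxyluciferin (100uM, at KM) in 25mM KPO4 during 60 min at 37C with regenerated NADPH. Values normalized to 57uM sulphaphenazole as complete inhibition.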
(In qHTS, concentration-response curves come from the screen itself.)

Experiment [10] concerns the target Cytochrome P450 3A4 (Homo sapiens) (UniProt P08684). In words: qHTS Assay for Activators of Cytochrome P450 3A4 (AID 885; active means well fitted curve in the direction sought with a large enough effect; an effect the other way counts as inactive or inconclusive; further: nearly all actives have a fitted effect of over 65% in size). The following applies: recombinant CYP3A4, Luciferin-PPXE luminescence, 60 min; series mostly up to 57.1 µM. The procedure, abridged: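 20nM CYP3A4 + 25uM Luciferin-PPXE (=KM), 200mM KPO4; cpd 10 min RT; NADPH regen, 60 min RT; stop w/ detection buffer, 20 min; luminescence. Normalized to 57 uM ketoconazole.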

Experiment [11] is described as follows: Confirmation and Secondary Assay for Modulators of Hemoglobin Beta Chain Splicing at IVS2 654 locus (AID 910; active means well fitted curve in the direction sought with a large enough effect; an effect the other way counts as inactive or inconclusive;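 further: per-well total GFP intensity by laser scanning cytometry after 2-day treatment; % of control where 0% means no effect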). Conditions: HeLa EGFP-654 splicing reporter, GFP fluorescence, 48 h; series mostly up to 38.3 µM. The procedure, abridged:
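HeLa cells stably carrying EGFP interrupted by mutant beta-globin IVS2-654 intron (CMV-driven) were treated with compound for 2 days at 37C; corrected splicing was scored as total peak GFP intensity per well (488 nm excitation, 500-520 nm emission).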

Experiment [12] is described as follows: qHTS Assay for Identification of Small Molecule Agonists for Hypoxia Response Element Signaling Pathway (AID 914; active means well fitted activation curve with a large enough effect in the signal ratio, with a control signal flat, not every such curve was filed as active; the % refers to the signal ratio; further: % of control where 0% means no effect). Conditions: ME-180 (cervical carcinoma) HRE-bla reporter, beta-lactamase ratio, CoCl2, 17 h; activation: stronger effect = higher value. In a few lines:
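AC50 values come from titration-series %Activity, taken as the 460/530nm ratio of CCF4 fluorescence (excitation 405nm). CellSensor HRE-bla ME-180 cells were treated 17 hours at 37 C with compound plus an EC50 level of CoCl2.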

Experiment [13] is described as follows: Confirmation and Secondary Assay for Modulators of Hemoglobin Beta Chain Splicing at IVS2 705 locus (AID 930; active means well fitted curve in the direction sought with a large enough effect; an effect the other way counts as inactive or inconclusive;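 further: HeLa cells stably expressing the EGFP-705 splicing reporter; % of control where 0% means no effect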). Conditions: HeLa EGFP-705 splicing reporter, GFP fluorescence, 48 h; series mostly up to 38.3 µM. In a few lines:
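Restored EGFP fluorescence after 2-day compound exposure reports splicing correction in IVS2-705 EGFP reporter HeLa cells; positive control was 500 nM splice-blocking PNA oligo. Signal measured as well total peak GFP intensity (488 nm excitation).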

A short description of experiment [14]: qHTS Assay for Lipid Storage Modulators (AID 1519; calls by dose curve). Conditions: Drosophila S3 cells, BODIPY lipid droplet/cell ratio, laser cytometry, cells loaded with oleic acid; for activity change, negative = inhibition: at 57.5 µM (top of the series). In a few lines:
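Cells seeded at 5,000 per well were treated with compounds over a concentration series and loaded with oleic acid (400 uM, as added). Lipid droplet fluorescence (488 nm excitation, 500-530 nm channel) was read by laser-scanning cytometry and normalized to 20 uM Triacsin C.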

Experiment [15] is described as follows: Primary qHTS for small molecule stabilizers of the endoplasmic reticulum resident proteome: Secreted ER Calcium Modulated Protein (SERCaMP) assay (AID 1508630; active means well fitted curve in the direction sought with a large enough effect; an effect the other way counts as inactive or inconclusive; further: on the % scale 0 is the no-effect control and ±100 the full control effect). Conditions: SH-SY5Y GLuc-SERCaMP (Gaussia luciferase released on ER calcium loss) secretion, thapsigargin, luminescence; series mostly up to 38.4 µM. The procedure, abridged:
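GLuc-SERCaMP-expressing SH-SY5Y cells, pretreated 16 h with compound, are challenged with thapsigargin to empty ER calcium stores; after 4 h, coelenterazine is added directly to the medium and luminescence is imaged.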

In experiment [16] the target is Cytochrome P450 2C19 (Homo sapiens) (UniProt P33261). The experiment can be described thus: qHTS Assay for Inhibitors and Substrates of Cytochrome P450 2C19 (AID 899; active means well fitted curve in the direction sought with a large enough effect; an effect the other way counts as inactive or inconclusive; further: on the % scale 0 is the no-effect control and ±100 the full control effect; nearly all actives have a fitted effect of over 60% in size). The following applies: recombinant CYP2C19, luciferin-H EGE luminescence; series mostly up to 57.1 µM. The procedure, abridged: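 NADPH-dependent conversion of Luciferin-H EGE (10uM, at KM) by 5nM enzyme in 50mM KPO4, 60 min at 37C following 10 min compound preincubation. Stopped with luciferin detection buffer; luminescence read after 20 min.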
Cytochrome P450 2C19 (Homo sapiens), sequence (P33261 whole entry, looked up): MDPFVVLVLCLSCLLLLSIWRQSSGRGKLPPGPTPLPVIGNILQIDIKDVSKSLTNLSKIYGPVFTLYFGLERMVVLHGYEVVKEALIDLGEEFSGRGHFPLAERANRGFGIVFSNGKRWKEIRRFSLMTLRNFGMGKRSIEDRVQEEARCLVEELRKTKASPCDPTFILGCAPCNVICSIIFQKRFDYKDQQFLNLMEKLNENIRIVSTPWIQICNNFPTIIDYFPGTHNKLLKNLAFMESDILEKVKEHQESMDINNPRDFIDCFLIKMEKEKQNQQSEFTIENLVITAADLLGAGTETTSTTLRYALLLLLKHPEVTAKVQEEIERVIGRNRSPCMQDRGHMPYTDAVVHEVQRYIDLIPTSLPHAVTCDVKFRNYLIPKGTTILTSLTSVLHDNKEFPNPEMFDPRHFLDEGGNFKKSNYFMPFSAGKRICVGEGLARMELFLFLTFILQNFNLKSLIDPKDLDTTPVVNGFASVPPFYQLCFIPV

The target in experiment [17] is 3',5'-cyclic-AMP phosphodiesterase 4B (Homo sapiens) (UniProt Q07343). In words: qHTS Assay for Inhibitors of PDE-IV (AID 607; active means well fitted activation curve with a large enough effect in the main read-out, with a control signal flat, not every such curve was filed as active; further: % of control where 0% means no effect). Conditions: HEK293 ACTOne CNG channel cells, membrane potential fluorescence; series mostly up to 22.9 µM. In a few lines: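 ACTOne HEK293 cells carry a modified cAMP-gated CNG channel and express endogenous PDE4; plated 1000 cells/well, compounds up to 22.9 uM final. Membrane-potential dye fluorescence (ex 535/em 590) was read; parental cells received 10 uM forskolin + 100 uM RO 20-1724.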
3',5'-cyclic-AMP phosphodiesterase 4B (Homo sapiens), sequence (Q07343 whole entry, looked up): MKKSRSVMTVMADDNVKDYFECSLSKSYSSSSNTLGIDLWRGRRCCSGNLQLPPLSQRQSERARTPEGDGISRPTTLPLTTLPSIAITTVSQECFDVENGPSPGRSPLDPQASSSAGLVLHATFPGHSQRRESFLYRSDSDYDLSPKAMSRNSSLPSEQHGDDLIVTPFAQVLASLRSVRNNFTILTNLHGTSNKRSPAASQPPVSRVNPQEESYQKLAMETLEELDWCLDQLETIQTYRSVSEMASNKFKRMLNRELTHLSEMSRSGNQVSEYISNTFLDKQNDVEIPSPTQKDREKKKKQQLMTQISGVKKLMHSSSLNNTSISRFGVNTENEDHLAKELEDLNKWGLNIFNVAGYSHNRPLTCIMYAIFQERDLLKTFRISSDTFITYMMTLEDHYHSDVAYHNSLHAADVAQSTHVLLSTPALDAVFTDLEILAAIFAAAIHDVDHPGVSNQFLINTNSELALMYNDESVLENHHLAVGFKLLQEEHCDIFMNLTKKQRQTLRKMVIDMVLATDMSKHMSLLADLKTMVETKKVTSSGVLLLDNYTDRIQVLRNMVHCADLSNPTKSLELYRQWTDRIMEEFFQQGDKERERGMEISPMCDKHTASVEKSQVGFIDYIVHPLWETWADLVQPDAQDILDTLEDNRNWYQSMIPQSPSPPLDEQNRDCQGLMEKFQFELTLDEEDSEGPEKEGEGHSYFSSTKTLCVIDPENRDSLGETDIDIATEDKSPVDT

Setting [18] is: measured here: cell count channel max response.
The mark [19] stands for this setting: measured here: lipid channel max response.

Results filed as inconclusive are left out. Active and inactive are the calls of the source. Unless noted, the call rests on the fitted dose curve; in most records, active means well fitted curve in either direction with a large enough effect (not every such curve was filed as active); inconclusive means small, poorly fitted or top-dose-only effect, or another doubt; inactive means flat fitted curve, though single readings scatter.

Cytochrome P450 3A4 (Homo sapiens), sequence (P08684 whole entry, looked up): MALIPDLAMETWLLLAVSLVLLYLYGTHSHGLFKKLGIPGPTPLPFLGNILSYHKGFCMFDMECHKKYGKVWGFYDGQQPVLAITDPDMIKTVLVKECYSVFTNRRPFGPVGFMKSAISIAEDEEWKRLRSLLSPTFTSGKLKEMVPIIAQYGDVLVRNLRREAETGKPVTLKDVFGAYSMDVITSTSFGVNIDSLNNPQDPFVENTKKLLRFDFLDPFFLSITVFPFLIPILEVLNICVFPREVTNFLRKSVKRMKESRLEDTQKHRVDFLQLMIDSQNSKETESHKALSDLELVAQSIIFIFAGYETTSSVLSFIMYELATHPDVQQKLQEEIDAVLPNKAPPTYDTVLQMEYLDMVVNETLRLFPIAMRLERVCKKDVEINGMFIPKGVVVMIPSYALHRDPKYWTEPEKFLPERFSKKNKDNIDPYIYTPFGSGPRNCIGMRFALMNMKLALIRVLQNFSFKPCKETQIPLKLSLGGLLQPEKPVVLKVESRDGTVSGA
Cytochrome P450 2C9 (Homo sapiens), sequence (P11712 whole entry, looked up): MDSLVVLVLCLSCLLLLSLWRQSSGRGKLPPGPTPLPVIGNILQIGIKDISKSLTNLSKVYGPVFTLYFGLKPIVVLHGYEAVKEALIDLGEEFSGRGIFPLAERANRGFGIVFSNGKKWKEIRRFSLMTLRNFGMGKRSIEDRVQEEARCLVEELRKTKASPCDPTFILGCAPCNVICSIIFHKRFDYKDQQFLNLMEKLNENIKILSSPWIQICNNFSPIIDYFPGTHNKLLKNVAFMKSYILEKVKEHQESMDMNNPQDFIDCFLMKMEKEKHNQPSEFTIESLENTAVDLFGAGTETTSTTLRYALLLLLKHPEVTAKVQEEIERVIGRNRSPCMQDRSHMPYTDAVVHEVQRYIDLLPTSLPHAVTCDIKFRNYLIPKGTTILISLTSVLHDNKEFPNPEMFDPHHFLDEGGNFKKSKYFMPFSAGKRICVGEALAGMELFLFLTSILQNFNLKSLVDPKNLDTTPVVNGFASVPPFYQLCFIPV

Regarding `CNc1nc(-c2ccccc2Cl)nc2ccccc12`, the Potency in experiment [1] was 5.87 µM (active); in [3], 0.126 µM (active); in experiment [6], > 46 µM (inactive); in experiment [7], > 46 µM (inactive). The activity change, negative = inhibition in experiment [2] is -4.05% (inactive); in experiment [4] it was 12.6% (inactive); in experiment [9], 75.1% [at 2.29 µM] (inactive); in experiment [14], 5.07% (inactive). The activity, negative = inhibition in experiment [5] was -8.45% (inactive). For the same compound, the compound was classed as inactive in experiment [8], in experiment [11] and in [13]. Also, the Potency result in [10] and in experiment [15] was “inactive” throughout. Further, the activation in [12] was 11.6% (inactive). For the same compound, the max response in experiment [14] (setting [18]) was -3.59%; in experiment [14] (setting [19]), -2.38%.
Take `N#CCCn1c(=O)cnc2cnc(N3CCOCC3)nc21`: the Potency in experiment [1] is > 11.4 µM (inactive); in [3], 10 µM (active); in [6], > 9.22 µM (inactive); in [7], > 46 µM (inactive). Besides, the activity change, negative = inhibition in experiment [2] was -13.7% (inactive); in experiment [4] it was -0.169% (inactive); in experiment [14], 6.47% (inactive). The activity, negative = inhibition in experiment [5] is 19.5% (inactive). In experiment [8], the outcome was inactive. Moreover, the Potency entry in experiment [16] and in [15] was “inactive” in each case. Also, the max response in [14] (setting [18]) was determined as 18.1%; in experiment [14] (setting [19]), 23.1%.
In the case of `COc1ccc(Oc2ncc3nc(-c4ccc(OC)cc4)c(=O)n(Cc4cccs4)c3n2)cc1`, the Potency in experiment [1] is > 11.4 µM (inactive); in experiment [3] it was 15.8 µM (active); in experiment [6], > 9.22 µM (inactive); in experiment [7], > 46 µM (inactive). Moreover, the activity change, negative = inhibition in experiment [2] is -28.2% (inactive); in experiment [4] it was 2.5% (inactive); in experiment [14] it was 6.95% (inactive). Further, in experiment [5], the activity, negative = inhibition was 8.59% (inactive). Besides, the compound was classed as inactive in experiment [8]. In addition, the Potency entry in experiment [17], in experiment [10] and in [15] was “inactive” throughout. In addition, the results for the max response in experiment [14] (setting [18]) and in experiment [14] (setting [19]) were 13.2% and 21.9%, respectively.
